Source: PubChem (Broad Institute)
Shown are actives, neighbours in structure and some others; about 3.9% of the full set was active somewhere.
SUMO Mot1 rescue: inhibitors of SUMOylation pathway: yeast Mot1-301 growth rescue; S. cerevisiae Mot1-301 growth rescue, ATP luminescence, 38.5C; percent above DMSO median, 100 means doubled; growth rescue, % at 18.8 µM; actives 1% (n = 320,000);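 active = every valid replicate shows activation above 250% relative to neutral control wells; inactive = the rest, any valid replicate at or below 250%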;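 also: OY570 slx delta 5 strain wells were the positive control but not used for scaling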
ALR H2O2 inh: blocks human ALR sulfhydryl oxidase activity. P55789. purified ALR, DTT oxidation, H2O2 HRP-luminol luminescence. inhibition, % (concentration not given with the values). actives 3.8% (n = 290,000). AID 485317;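 active = mean replicate inhibition above about 79%, with every replicate also reaching it, limit read from the data; inconclusive = only one of the two criteria met; inactive = mean below limit and not every replicate reaching it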
N-glyco inh: N-linked glycosylation inhibition; D54 ERlucT glycosylation luciferase reporter, 24 h; percent of 100 nM tunicamycin response; reporter increase, % at 12.5 µM; actives 0.23% (n = 360,000); AID 588692;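 active = mean luciferase reporter signal, scaled so untreated is 0 and the glycosylation-blocking control 100, at or above a set limit in every replicate; inconclusive = mean reaches the limit but not every replicate does; inactive = mean below the limit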;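 also: luciferase carries N-glycosylation sites so blocking glycosylation raises the light; 0% = median of neutral control wells and 100% = median of 100 nM tunicamycin wells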
CDK5 inh: CDK5/p35 (human) kinase inhibition; Recombinant CDK5/p35, ADP-Glo luminescence, 60 min; inhibition, % at 10 µM; actives 0.01% (n = 330,000); Q00535+Q15078; AID 488839;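 active = highest replicate inhibition of at least 50% and at least 75% of replicates reaching 50%; inconclusive = only one of the two criteria met; inactive = both criteria failed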;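 also: plate controls were DMSO neutral control for no effect and GW8510 at 10 µM for full effect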
NSD2 inh: NSD2 (human) methyltransferase inhibition; O96028; NSD2 peptide methylation, AlphaScreen, 120 min; inhibition, % at 12.5 µM; actives 0.54% (n = 310,000); in the data active = inhibition above about 50%
Target sequence (O96028 whole entry, looked up): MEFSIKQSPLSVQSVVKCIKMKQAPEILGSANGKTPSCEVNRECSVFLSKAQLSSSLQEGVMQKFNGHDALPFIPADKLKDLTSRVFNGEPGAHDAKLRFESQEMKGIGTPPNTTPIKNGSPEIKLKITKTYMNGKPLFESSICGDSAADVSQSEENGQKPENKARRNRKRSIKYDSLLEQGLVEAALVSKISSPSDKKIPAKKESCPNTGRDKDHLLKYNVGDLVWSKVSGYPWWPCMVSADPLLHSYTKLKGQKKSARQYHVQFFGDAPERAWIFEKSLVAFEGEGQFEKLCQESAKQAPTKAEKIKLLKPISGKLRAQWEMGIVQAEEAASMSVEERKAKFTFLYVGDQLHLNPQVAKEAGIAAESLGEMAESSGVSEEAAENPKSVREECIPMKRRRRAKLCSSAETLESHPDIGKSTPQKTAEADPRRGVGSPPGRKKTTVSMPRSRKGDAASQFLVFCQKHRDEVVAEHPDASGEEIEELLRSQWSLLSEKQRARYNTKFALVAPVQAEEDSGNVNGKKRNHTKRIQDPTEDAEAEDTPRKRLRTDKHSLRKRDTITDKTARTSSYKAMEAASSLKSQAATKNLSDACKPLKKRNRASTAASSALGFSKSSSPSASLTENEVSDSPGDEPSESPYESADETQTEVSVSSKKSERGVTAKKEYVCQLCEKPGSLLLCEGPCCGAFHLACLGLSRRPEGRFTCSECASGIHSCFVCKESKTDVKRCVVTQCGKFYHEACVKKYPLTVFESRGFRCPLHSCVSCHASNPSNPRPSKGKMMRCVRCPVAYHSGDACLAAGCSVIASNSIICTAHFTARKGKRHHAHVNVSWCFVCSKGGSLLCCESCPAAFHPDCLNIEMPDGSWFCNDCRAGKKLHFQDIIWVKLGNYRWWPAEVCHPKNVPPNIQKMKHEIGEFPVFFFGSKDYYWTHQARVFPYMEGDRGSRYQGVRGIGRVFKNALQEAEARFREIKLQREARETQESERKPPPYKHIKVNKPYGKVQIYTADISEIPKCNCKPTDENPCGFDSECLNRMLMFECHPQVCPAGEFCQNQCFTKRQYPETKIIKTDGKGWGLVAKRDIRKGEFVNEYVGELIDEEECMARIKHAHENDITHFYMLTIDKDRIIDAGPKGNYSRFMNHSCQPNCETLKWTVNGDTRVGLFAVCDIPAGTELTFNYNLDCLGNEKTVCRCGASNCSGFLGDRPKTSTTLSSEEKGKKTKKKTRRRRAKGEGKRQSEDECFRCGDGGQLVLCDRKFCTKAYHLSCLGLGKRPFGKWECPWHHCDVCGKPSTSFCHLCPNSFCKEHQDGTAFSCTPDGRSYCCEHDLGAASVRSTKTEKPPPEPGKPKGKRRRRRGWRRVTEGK
Casp6 inh: caspase-6 (human) enzyme inhibition. actives 0.53% (n = 350,000). purified caspase-6, Z-VEID-R110 cleavage fluorescence. P55212. AID 686996. inhibition, % at 12.5 µM;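 active = mean inhibition across replicates at least about 35%, with every replicate also reaching that limit, limit read from the data; inconclusive = only one of the two criteria met; inactive = neither criterion met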;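 also: 0% = median of neutral control wells and 100% = no fluorescence left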
Mot1 SUMO dose: yeast SUMO pathway inhibition in dose response. AID 493004. S. cerevisiae Mot1-301 galactose growth, ATP luminescence, 24 h; -100 = growth of slx-deleted rescue strain. 2,300 tested, under 10 active. shares compounds with SUMO Mot1 rescue. growth activity, percent, % at 42 µM;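 active = Signal drops as the depositor expects, and the fitted half-maximal dose is no more than ten times the top valid tested dose; inconclusive = Poor fit, or a flat curve whose signal drops by 30% to 70%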;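 also: more negative values mean stronger growth rescue toward the control strain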
An asterisk follows results filed as active.

For C/C=C/c1ccc([C@@H]2[C@H]3CN(C(=O)c4ccncc4)CC(=O)N3[C@H]2CO)cc1 the results were Casp6 inh 3.
`CNC[C@@H]1Oc2ccc(NC(=O)Cn3cnnn3)cc2CC(=O)N([C@H](C)CO)C[C@@H]1C` gave Casp6 inh 0.
For COc1ccccc1-c1nnc(SCC(=O)Nc2ccc(S(N)(=O)=O)cc2)n1N the results were SUMO Mot1 rescue -4, ALR H2O2 inh -5, N-glyco inh 0, CDK5 inh 0, NSD2 inh 3 and Casp6 inh 1.
Screening CC(=O)N1CCc2cc(S(=O)(=O)CCC(=O)N3CCN(C(=O)c4ccco4)CC3)ccc21 returned SUMO Mot1 rescue 436*, ALR H2O2 inh -9, N-glyco inh 1, CDK5 inh -2 and Mot1 SUMO dose 0.
`O=C(CC1CC1)N1[C@H](CO)[C@@H]2c3ccccc3N(S(=O)(=O)c3ccccc3)C[C@@H]21` gave Casp6 inh 1.
For CCc1cccc(C)c1NC(=O)CSc1nnc(-c2cc3cc(Br)ccc3o2)n1CC the results were SUMO Mot1 rescue active, ALR H2O2 inh -3, N-glyco inh -2, CDK5 inh 0, NSD2 inh -1 and Mot1 SUMO dose 0.
Screening C[C@@H]1CN([C@@H](C)CO)C(=O)c2cc(-c3ccccc3F)cnc2O[C@@H]1CN(C)Cc1cccc(C(=O)O)c1 returned Casp6 inh 3.
`COc1ccc(OCC(=O)N/N=C(\C)c2ccc(OC)cc2)cc1` gave SUMO Mot1 rescue 1, N-glyco inh 0, CDK5 inh 0, NSD2 inh -7 and Casp6 inh -2.
Screening CO[C@@H]1CN(C)C(=O)c2ccc(NC(=O)c3ccc4c(c3)OCO4)cc2OC[C@H](C)N(CCC(F)(F)F)C[C@@H]1C returned Casp6 inh 2.
`O=C(NC1CCCCC1)N(Cc1cc2cc3c(cc2[nH]c1=O)OCCO3)C1CCCCC1` gave SUMO Mot1 rescue 828*, ALR H2O2 inh -2, N-glyco inh -7, CDK5 inh 0, NSD2 inh 1 and Mot1 SUMO dose 0.
`COc1ccccc1-c1cc(C2CC2)nc(N)c1C#N` gave SUMO Mot1 rescue 2, ALR H2O2 inh -3, N-glyco inh -1, CDK5 inh 0 and NSD2 inh -1.
For CCOc1ccc(-c2nnc(SCC(=O)N3CCCC3)o2)cc1 the results were SUMO Mot1 rescue 713*, ALR H2O2 inh -12, N-glyco inh -2, CDK5 inh 1, NSD2 inh -2, Casp6 inh -3 and Mot1 SUMO dose 1.
Screening Cc1cnc(=O)[nH]c1SCc1ccc(C(F)(F)F)cc1 returned SUMO Mot1 rescue 232, N-glyco inh 3, CDK5 inh 3, NSD2 inh 1 and Casp6 inh -31.
`C[C@@H]1CN([C@H](C)CO)C(=O)c2cccc(NS(=O)(=O)c3ccc(Cl)cc3)c2O[C@H]1CN(C)C(=O)Nc1cccc2ccccc12` gave Casp6 inh -1.
`Cc1cnc(C(=O)OCC(=O)Nc2ccc(C)c(S(=O)(=O)N(C)C)c2)cn1` gave SUMO Mot1 rescue 669*, ALR H2O2 inh -6, N-glyco inh 1, CDK5 inh 2, NSD2 inh -11, Casp6 inh 6 and Mot1 SUMO dose 1.
O=C(Nc1cccc(Cl)c1)c1ccc(OC(=S)N2CCOCC2)cc1 was read as SUMO Mot1 rescue 362, ALR H2O2 inh -2, N-glyco inh -8, CDK5 inh 2, NSD2 inh -2 and Casp6 inh -4.
`COc1ccc(C#Cc2ccc3c(c2)[C@]2(C(=O)N3)[C@H](C(=O)N3CCN(c4ncccn4)CC3)[C@H]3C(=O)O[C@H](c4ccccc4)[C@H](c4ccccc4)N3[C@@H]2c2ccc(O)cc2)cc1` gave Casp6 inh -1.
For O=C(NCc1cccc(F)c1F)C1CCC(=O)N(C2CC2)C1 (configuration not stated) the results were SUMO Mot1 rescue 421*, ALR H2O2 inh -2, N-glyco inh 1, CDK5 inh -1, NSD2 inh -6, Casp6 inh -4 and Mot1 SUMO dose 0.
For Fc1ccc(-c2cc(C(F)(F)F)nc(NCc3cccs3)n2)cc1 the results were SUMO Mot1 rescue 458*, ALR H2O2 inh -5, N-glyco inh 3, CDK5 inh 0, NSD2 inh -1 and Mot1 SUMO dose 1.
C/C(CC1(O)C(=O)Nc2ccccc21)=N\O (configuration not stated) was read as SUMO Mot1 rescue 519*, ALR H2O2 inh -7, N-glyco inh 2, CDK5 inh 1, NSD2 inh 0, Casp6 inh 0 and Mot1 SUMO dose 0.
Screening Cc1nn(CC(=O)Nc2ccccn2)c(C)c1[N+](=O)[O-] returned SUMO Mot1 rescue 424*, ALR H2O2 inh -1, N-glyco inh 1, CDK5 inh -1, NSD2 inh 1 and Mot1 SUMO dose 0.
For COc1cccc2c1-c1c(O)cccc1C2=O the results were SUMO Mot1 rescue -20, N-glyco inh 2, CDK5 inh 1, NSD2 inh -3 and Casp6 inh 2.
For Cn1c(SCC(=O)Nc2ccc(N3CCOCC3)c(Cl)c2)nnc1-c1ccccc1 the results were SUMO Mot1 rescue 692*, ALR H2O2 inh 42 and Mot1 SUMO dose 0.
O=[N+]([O-])c1cccc(-c2cnc3ccccc3n2)c1 was read as SUMO Mot1 rescue -1, ALR H2O2 inh 0, N-glyco inh 2, CDK5 inh 0, NSD2 inh 0 and Casp6 inh 1.
`O=c1[nH]c(SCc2ccc(Cl)cc2)nc2ccccc12` gave SUMO Mot1 rescue 1, ALR H2O2 inh -11, N-glyco inh 0, CDK5 inh 0, NSD2 inh -2 and Casp6 inh -6.
Screening N#C/C(=N\Nc1cccc(F)c1)C(=N)N1CCCCCC1 returned SUMO Mot1 rescue 605*, N-glyco inh -11, CDK5 inh 1, NSD2 inh 6, Casp6 inh -4 and Mot1 SUMO dose 0.
Screening O=C(Nc1c(Cl)ccc2nsnc12)c1ccc(Br)o1 returned N-glyco inh -1, NSD2 inh 0 and Casp6 inh 1.
For O=C(CC1CC1)Nc1ccc2c(c1)[C@@H]1C[C@H](CC(=O)N3CCCCC3)O[C@@H](CO)[C@@H]1O2 the results were Casp6 inh -1.
